From PubChem BioAssay
Active and inactive are the calls of the source. How the calls were made is not given here. Where a SMILES comes first, the peptide text is derived from it. The star is where a group is joined. Boc = CC(C)(C)OC(=O)*

These compounds were tested against Pantothenate synthetase (Mycobacterium tuberculosis (strain ATCC 25618 / H37Rv)) (UniProt P9WIL5) (assay: Coupled enzyme confirmation of inhibitors against recombinant Mtb PanC (AID 375;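 further: 0% = full reaction with vehicle and 100% = no enzyme background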)). Conditions: coupled enzyme assay; at 10 µM, hits give high values.
Chain of Pantothenate synthetase (Mycobacterium tuberculosis (strain ATCC 25618 / H37Rv)) (P9WIL5 whole entry, looked up): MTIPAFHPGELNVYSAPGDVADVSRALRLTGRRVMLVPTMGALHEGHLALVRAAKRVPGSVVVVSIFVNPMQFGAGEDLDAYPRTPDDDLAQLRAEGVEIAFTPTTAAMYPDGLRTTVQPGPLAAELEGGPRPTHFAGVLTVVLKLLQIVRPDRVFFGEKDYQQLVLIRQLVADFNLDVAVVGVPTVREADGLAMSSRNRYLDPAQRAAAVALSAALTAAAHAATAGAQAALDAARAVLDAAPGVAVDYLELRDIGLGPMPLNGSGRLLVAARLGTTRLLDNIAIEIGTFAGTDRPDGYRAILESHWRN

Question: How did the inhibition turn out when `CCCC(O)(CCN(C)C)c1ccc(OC)cc1` (stereo not given) was run?
Answer: Its inhibition is 0% (inactive).

Question: With `Cc1ccc2c(c1)NC(=O)C(CC(=O)NCCN(CC(C)C)CC(C)C)O2` (stereo not given) as the compound, how does the inhibition read?
Answer: The inhibition was 2% (inactive).

Question: `CCC(=O)N1CCc2cc(Br)cc(S(=O)(=O)N3CCCCCC3)c21` was tested. Which inhibition did it give?
Answer: The inhibition was 0% (inactive).

Question: Which inhibition does the source give for `COc1cccc(-c2nnc3sc(C4CCCCC4)nn23)c1` here?
Answer: The inhibition was 4% (inactive).

Question: For `COc1ccc(OC)c(NC(=O)CS(=O)(=O)Cc2nc(-c3ccccc3C)oc2C)c1`, which inhibition is on record?
Answer: Its inhibition is 0% (inactive).

Question: `CCCCOc1ccc(C(=O)N2CCC(C)CC2)cc1` was tested. Which inhibition did it give?
Answer: The inhibition was 0% (inactive).

Question: Which inhibition does the source give for `C(#Cc1ccccc1)Cn1nnc2ccccc21` here?
Answer: Its inhibition is 0% (inactive).

Question: For `O=C(Nc1ccc2c(c1)nc1n2CCSC1)c1ccccc1`, which inhibition is on record?
Answer: Its inhibition is 0% (inactive).

Question: For `Cn1c(=O)c2c(nc(SCC(=O)O)n2Cc2cccc(C(F)(F)F)c2)n(C)c1=O`, which inhibition is on record?
Answer: The inhibition was 8% (inactive).

Question: `C=CCOc1cccc(C2/C(=C(\O)c3ccc(F)cc3)C(=O)C(=O)N2CCN(C)C)c1` (stereo not given) was tested. Which inhibition did it give?
Answer: Its inhibition is 0% (inactive).

Question: For `O=C(NCC1CCCO1)C1CCC(CNS(=O)(=O)c2ccccc2)CC1` (stereo not given), which inhibition is on record?
Answer: The inhibition was 5% (inactive).

Question: With `CC(C)(C)OC(=O)N1CCCC1C(=O)NC(Cc1ccccc1)C(=O)O` (stereo not drawn) (Boc-Pro-Phe-OH; configuration not given here) as the compound, how does the inhibition read?
Answer: Its inhibition is 4% (inactive).

Question: How did the inhibition turn out when `CCN1CCN(c2nc3c(C)cccn3c(=O)c2/C=C(\C#N)S(=O)(=O)c2ccccc2)CC1` was run?
Answer: Its inhibition is 0% (inactive).

Question: How did the inhibition turn out when `Cc1nnc(SCC(=O)Nc2nccs2)s1` was run?
Answer: The inhibition was 0% (inactive).

Question: Which inhibition does the source give for `COCCn1nnnc1C(c1ccc(OC)cc1)N1CCN(c2ccccc2F)CC1` (stereo not given) here?
Answer: The inhibition was 0% (inactive).

Question: With `Cc1ccccc1Cn1nc(C)c(NC(=O)c2noc3c2CCc2ccccc2-3)c1C` as the compound, how does the inhibition read?
Answer: The inhibition was 0% (inactive).

Question: For `CCc1nnc(NC(=O)NCN2C(=O)C3C4C=CC(C4)C3C2=O)s1` (stereo not given), which inhibition is on record?
Answer: The inhibition was 0% (inactive).

Question: For `O=C1OC(N2CCN(c3ccccn3)CC2)c2ccccc21` (stereo not given), which inhibition is on record?
Answer: The inhibition was 0% (inactive).

Question: For `Cn1cc(C(=O)c2ccc(F)cc2)cc1-c1nc2ccccc2n1C`, which inhibition is on record?
Answer: The inhibition was 6% (inactive).

Question: `CCOC(=O)c1cccc(NC(=O)c2ccco2)c1` was tested. Which inhibition did it give?
Answer: The inhibition was 0% (inactive).

Question: For `CCOc1ccc(-c2nnn(CC(=O)N3CCN(c4ccc(F)cc4)CC3)n2)cc1OCC`, which inhibition is on record?
Answer: The inhibition was 0% (inactive).

Question: `CCc1ccc2c(CN(CC)Cc3nc4ccccc4c(=O)[nH]3)cc(=O)oc2c1` was tested. Which inhibition did it give?
Answer: The inhibition was 0% (inactive).

Question: `CCN1C(=O)/C(=C/N(C)c2ccccc2)OC1=S` was tested. Which inhibition did it give?
Answer: The inhibition was 4% (inactive).

Question: Which inhibition does the source give for `CCOC(=O)c1sc2cccc(F)c2c1N` here?
Answer: Its inhibition is 13% (inactive).

Question: How did the inhibition turn out when `COc1ccc(CC(=O)Nc2ccc(OC)c(NC(=O)c3ccco3)c2)cc1` was run?
Answer: The inhibition was 7% (inactive).

Question: How did the inhibition turn out when `CCOC(=O)CN(C)Cc1c[nH]c2ccccc12` was run?
Answer: The inhibition was 14% (inactive).

Question: With `Cn1c(=O)c2c(nc(-n3ccnc3)n2C)n(C)c1=O` as the compound, how does the inhibition read?
Answer: The inhibition was 0% (inactive).

Question: With `COCCNC(=O)c1c(N)n(CCC2=CCCCC2)c2nc3ccccc3nc12` as the compound, how does the inhibition read?
Answer: Its inhibition is 0% (inactive).

Question: With `CCOC(=O)N1CCN(c2c(N3CCc4ccccc4C3)c(=O)c2=O)CC1` as the compound, how does the inhibition read?
Answer: Its inhibition is 0% (inactive).

Question: `CSc1ccccc1NC(=O)CN(Cc1ccccc1)S(C)(=O)=O` was tested. Which inhibition did it give?
Answer: Its inhibition is 0% (inactive).

Question: For `CCOC(=O)CCC(=O)Nc1ccc(S(=O)(=O)N2CCCC2)cc1`, which inhibition is on record?
Answer: Its inhibition is 0% (inactive).

Question: How did the inhibition turn out when `CCCOc1ccc(OCCSc2ncccn2)cc1` was run?
Answer: The inhibition was 0% (inactive).

Question: `Clc1ccc(SCCn2ccnc2)cc1` was tested. Which inhibition did it give?
Answer: Its inhibition is 0% (inactive).

Question: `O=C(c1cccnc1)N1CCN(Cc2ccc3c(c2)OCO3)CC1` was tested. Which inhibition did it give?
Answer: Its inhibition is 0% (inactive).

Question: Which inhibition does the source give for `CC1CCN(S(=O)(=O)c2ccc(S(=O)(=O)NCC(=O)C(C)(C)C)cc2)CC1` here?
Answer: Its inhibition is 2% (inactive).

Question: With `C=CCOC(=O)CC(NC(=O)c1ccccc1)c1ccccc1` (stereo not given) as the compound, how does the inhibition read?
Answer: Its inhibition is 0% (inactive).

Question: With `CCOc1ccc2nc(SCC(=O)N3CCCCCC3)c(C#N)cc2c1` as the compound, how does the inhibition read?
Answer: Its inhibition is 0% (inactive).

Question: `N#CCOc1nc(N2CCOCC2)nc(N2CCOCC2)n1` was tested. Which inhibition did it give?
Answer: Its inhibition is 0% (inactive).

Question: How did the inhibition turn out when `COc1ccc(-c2noc(COc3ccc(C)c(C)c3)n2)cc1OC` was run?
Answer: The inhibition was 0% (inactive).

Question: How did the inhibition turn out when `Cc1ccc2cc(CCNC(=O)C(C)C)c(=O)[nH]c2c1C` was run?
Answer: The inhibition was 3% (inactive).
